# Assay outcomes as filed in PubChem.
# Compounds with a hit are over-represented: about 4.6% of the library has one in this group of screens.
# VACV mCherry inh: qHTS for Stage-Specific Inhibitors of Vaccinia Orthopoxvirus: mCherry Reporter Primary qHTS; Vaccinia virus mCherry reporter infection, fluorescence; Potency, µM (series often up to 36.5 µM), for the others: at the top dose activity change, negative = inhibition, most hits filed as inhibitors; hit rate 0.63% among 310,000; calls by dose curve; tested in A549 cells; note: % is set by controls: 0 for no effect and ±100 for the full control effect; nearly all actives have a fitted effect of over 35% in size
# VACV Venus inh: qHTS for Stage-Specific Inhibitors of Vaccinia Orthopoxvirus: Venus Reporter Primary qHTS | Vaccinia virus Venus reporter expression, fluorescence | Potency, µM (doses to about 36.5 µM), for the others: at the highest dose activity change, negative = inhibition, usual class: inhibitors | hit rate 0.46% among 330,000 | AID 720580, 2013; calls by dose curve; tested in A549 cells; note: % is set by controls: 0 for no effect and ±100 for the full control effect; nearly all actives have a fitted effect of over 30% in size
# Marburg entry inh: qHTS for inhibitors of binding or entry into cells for Marburg Virus | Marburg virus pseudotyped entry inhibition, cell reporter | hit rate 1.8% among 300,000 | Potency, µM (titrated, usually from 37.8 µM), inactives show top-dose activity change, negative = inhibition, actives largely listed as inhibitors | AID 540276, 2011; calls by dose curve; tested in HEK293 cells; note: % is set by controls: 0 for no effect and ±100 for the full control effect
# Lassa entry inh: qHTS for Inhibitors of binding or entry into cells for Lassa Virus; AID 540256, 2011; Lassa virus pseudotype entry inhibition, cell reporter; hit rate 1.2% among 300,000; Potency, µM (highest dose often 37.9 µM), for the others: at the highest dose activity change, negative = inhibition, most hits filed as inhibitors; calls by dose curve; tested in HEK293 cells; note: % is set by controls: 0 for no effect and ±100 for the full control effect; nearly all actives have a fitted effect of over 50% in size
# HCV inh: qHTS Assay for Inhibitors of Hepatitis C Virus (HCV); Potency, µM (doses to about 41.8 µM), for inactives: at the top dose activity change, negative = inhibition, hits mostly inhibitors; hit rate 3.4% among 340,000; Huh7.5.1 HCVcc-Cre infection, luciferase reporter, 44 h; AID 651820, 2012; note: % is set by controls: 0 for no effect and ±100 for the full control effect
#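 1,000 cells/well; 4 h culture; + compound; + HCVcc-Cre (~0.5 moi); 44 h; luciferase substrate, RT 15 min; read 15 sec.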
# HCV confirm: qHTS Assay for Inhibitors of Hepatitis C Virus (HCV): Confirmation Assay for Cherry-picked Compounds; AID 720575, 2013; hit rate 78% among 640; shares compounds with HCV inh; HCVcc-Cre infectious virus cell assay, luciferase, inhibition; Potency, µM (doses to about 41.8 µM), for the others: at the highest dose activity, negative = inhibition, usual class: inhibitors; note: nearly all actives have a fitted effect of over 80% in size
# HCV cytotox: qHTS Assay for Inhibitors of Hepatitis C Virus (HCV): Cytotoxicity Counterscreen for Cherry-picked Compounds; HCV host cell line cytotoxicity counterscreen; AID 720576, 2013; Potency, µM (doses to about 41.8 µM), without a hit: at the top dose activity change, negative = cytotoxicity, actives largely listed as inhibitors; shares compounds with HCV inh; hit rate 22% among 640;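 note: 44 h compound exposure; % is set by controls: 0 for no effect and ±100 for the full control effect; nearly all actives have a fitted effect of over 55% in size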
# * hit, by the source's call; i = inactive; ? = inconclusive; . = no result shown; [ ] = another dose, or the depositor's remark. Unless noted, calls come from the whole dose curve; as a rule, active = well fitted curve in the direction sought with a large enough effect; inconclusive = small, poorly fitted or top-dose-only effect, or another doubt; inactive = no such curve, though single readings can be large; an effect the other way counts as inactive or inconclusive. Potency is the fitted concentration of half-maximal effect.
SMILES,VACV mCherry inh,VACV Venus inh,Marburg entry inh,Lassa entry inh,HCV inh,HCV confirm,HCV cytotox
O=C1OCCN1C(=O)[C@H]1[C@H](c2ccc([N+](=O)[O-])cc2)C(c2ccc(F)cc2)=NN1c1ccc(Br)cc1,-19%,-4%,.,.,-56%,?,26%
COc1ccc(C(=O)NC2CCCc3c2cnn3-c2ccccc2F)cc1OC (configuration not stated),.,.,.,.,4.5µM*,7µM*,?
COc1ccc(OCC(=O)Nc2ccccc2C(=O)OCc2cc(=O)n3nc(C)sc3n2)cc1,-16%,-12%,.,18%[46.1 µM],.,.,.
COc1ccc(C(C(=O)NCc2ccccc2)N(C(=O)c2snc(C(N)=O)c2N)c2ccccc2OC)cc1 (configuration not stated),i,-25%,?,?,?,.,.
O=C(c1cc(COc2ccc3ncccc3c2)on1)N1CCC[C@H]1CO,-11%,-17%,-21%,?,?,7.9µM*,14µM*
Cc1ccc(OCCCCNC2CCCC(C)C2C)c(C)c1 (configuration not stated),?,10µM*,11µM*,?,7.9µM*,25µM*,?
Cc1ccc(C)c(CNc2ccc(S(=O)(=O)N3CCCCC3)cc2)c1,.,.,.,.,4.5µM*,25µM*,31µM*
COc1ccc(CCNC(=O)c2cc3c(=O)n4ccccc4nc3n(CCCN3CCOCC3)c2=N)cc1,.,.,.,.,8.9µM*,16µM*,14%
Cc1cc(=O)n(C)c(=O)n1CCCCCCOc1cccc([N+](=O)[O-])c1,-26%,-12%,-56%,10%,7.1µM*,10µM*,-19%
Cc1cc(C)c(NC(=O)Cc2ccc(-n3c(C)nc4cccnc43)cc2)c(C)c1,-12%,-17%,.,-2%[46.1 µM],.,.,.
O=c1oc(C2(O)CCCCC2)cc2ccc(-c3ccc4[nH]ccc4c3)cc12,0.63µM*,-25%,.,.,1.1µM*,?,-14%
Cc1cccc(CS(=O)(=O)c2ncc(Cl)c(C(=O)Nc3c(C)cccc3C)n2)c1,.,.,.,.,6.3µM*,10µM*,28µM*
COc1cccc(C2(CC(=O)N3CCN(c4ccccc4O)CC3)CC(=O)N(C3CCCC3)C2=O)c1 (configuration not stated),-3%,-24%,.,.,.,.,.
Nc1[nH]n(-c2ccccc2)c(=O)c1N=Nc1ccc2c(c1)OCO2,.,.,.,.,-11%,.,.
COc1ccc(NC(=O)CSCc2cc(=O)c3cc(C)ccc3[nH]2)cc1,-25%,?,.,-1%[46.1 µM],.,.,.
CCOC(=O)CSc1nc2ccccc2c(=O)n1C,.,-20%,?,-8%,5%,.,.
CC1CCCCC1S(=O)C1=C(C(=O)O)CCCC1 (configuration not stated),.,.,7%[46.1 µM],.,.,.,.
O=C(Cn1c(=O)oc2cc(S(=O)(=O)N3CCCCC3)ccc21)Nc1cccc(Cl)c1,-7%,7%,?,.,.,.,.
O=C(NC1c2ccccc2-c2ccccc21)c1ccco1,?,?,-13%[46.1 µM],25%,?,7.9µM*,-93%
N=c1c(S(=O)(=O)c2ccc(Br)cc2)cc2c(=O)n3ccccc3nc2n1C1CCCCC1,.,.,.,.,?,14µM*,16%
C/C(=N\NC(=O)C(C)n1nc(C)c([N+](=O)[O-])c1C)c1ccccc1O (configuration not stated),?,?,9.2µM*,13µM*,2.5µM*,7.9µM*,?
CN1CCN(/N=C/c2ccc(-c3ccc([N+](=O)[O-])cc3Cl)o2)CC1,4%,21%,?,18%,8.9µM*,?,13%
COc1ccc(C2CC(c3cccs3)=Nc3ccccc3S2)cc1 (configuration not stated),.,.,.,.,?,?,16%
Cc1csc(NC(=O)c2ccccc2C(=O)O)n1,.,.,6%,-2%,-7%,.,.
COCCn1c(=O)[nH]c2cc(C(=O)N3CCN(c4ccc(Cl)cc4)CC3)ccc2c1=O,?,-2%,?,21%[46.1 µM],8.9µM*,7µM*,?
SMILES,VACV mCherry inh,VACV Venus inh,Marburg entry inh,Lassa entry inh,HCV inh,HCV confirm,HCV cytotox
C[C@]12CC[C@@H]3c4ccc(O)c(O)c4CC[C@H]3[C@@H]1CC[C@@H]2O,-27%,-15%,.,.,2.8µM*,20µM*,1%
CCN(CC)CCNC(=S)Nc1ccc2nc(N3CCCC3)cc(C)c2c1,.,.,4.1µM*,?,2µM*,7µM*,-23%
Cn1cc(CNCc2ccc(OC(F)(F)F)cc2)c(-c2ccc3c(c2)OCCO3)n1,.,.,.,.,1µM*,1µM*,5µM*
c1ccc2c(c1)-c1cccc3cncc-2c13,-11%,-6%,-7%,26%,?,.,.
C(=Nc1ccc2ccccc2n1)c1cccnc1,29%,-12%,.,.,.,.,.
CCOc1ccc(N(CC(=O)NC2CCCCC2)S(=O)(=O)c2ccc(C)cc2)cc1,-11%,-5%,-1%[46.1 µM],-15%,2%,.,.
CCc1ccccc1NC(=S)/N=C(\N)Nc1nc(C)c2cc(C)ccc2n1,?,?,?,?,?,10µM*,?
COC(=O)c1ccc(NC(=O)C(=O)NCC(c2cccnc2)N2CCN(c3ccccc3)CC2)cc1 (configuration not stated),-17%,-17%,.,-9%[46.1 µM],.,.,.
CCn1nc(C)c(CNC(=O)c2ccc(OC3CCN(Cc4ccccn4)CC3)cc2)c1C,-3%,-16%,?,?,1µM*,0.56µM*,1.1µM*
O=C(COc1ccc(/C=N/NC(=O)c2cc3ccccc3o2)cc1Cl)Nc1ccccc1,?,?,?,8.9µM*,5.6µM*,7µM*,7µM*
O=C(CN1C(=O)c2ccccc2S1(=O)=O)c1ccc(O)c(O)c1,?,8%,?,?,20%,.,.
Cc1cc(C)c(OCCNCc2ccccc2)c(C)c1,-1%,-16%,?,?,-19%,.,.
CCOC(=O)/C=c1\s/c(=C(/C#N)C(=O)OCC)n(-c2ccccc2)c1=O,.,.,-6%[46.1 µM],.,.,.,.
NC(=S)NN=C1CCC(C2CCCCC2)CC1 (configuration not stated),-27%,-7%,?,-20%[46.1 µM],?,.,.
O=C(O)c1ccc(-c2nc(-c3ccccc3)c(-c3ccccc3)[nH]2)cc1,i,-7%,14%,?,13%,.,.
CCCC[C@@H]1C[C@H]1C(=O)Nc1ccc(OC)c(OC)c1,.,.,1%,.,.,.,.
